FBW7 act – activators of human E3 ligase FBW7; Q969H0; hit rate 0.13% among 650,000; normalized activity (activation), % at 26.1 µM; AlphaScreen FBW7–phospho-cyclin E peptide binding, activator screen; in the data active means normalized activity above about 1.9%;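 further: purified mutant Fbw7 with reduced substrate affinity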
TEAD-YAP inh – TEAD-YAP interaction inhibition. HEK-TIYL cells, TEAD-Gal4/YAP UAS-luciferase luminescence. inhibition, % at 9.12 µM. hit rate 1.4% among 640,000. AID 1259422; in the data active means inhibition above about 32%
MITF primary – blocks human microphthalmia-associated transcription factor. inhibition, % at 2.6 µM. AlphaScreen MITF homodimerization, bead proximity signal. O75030. AID 1259374. hit rate 0.91% among 650,000; in the data active means inhibition above about 50%
Target sequence (O75030 whole entry, looked up): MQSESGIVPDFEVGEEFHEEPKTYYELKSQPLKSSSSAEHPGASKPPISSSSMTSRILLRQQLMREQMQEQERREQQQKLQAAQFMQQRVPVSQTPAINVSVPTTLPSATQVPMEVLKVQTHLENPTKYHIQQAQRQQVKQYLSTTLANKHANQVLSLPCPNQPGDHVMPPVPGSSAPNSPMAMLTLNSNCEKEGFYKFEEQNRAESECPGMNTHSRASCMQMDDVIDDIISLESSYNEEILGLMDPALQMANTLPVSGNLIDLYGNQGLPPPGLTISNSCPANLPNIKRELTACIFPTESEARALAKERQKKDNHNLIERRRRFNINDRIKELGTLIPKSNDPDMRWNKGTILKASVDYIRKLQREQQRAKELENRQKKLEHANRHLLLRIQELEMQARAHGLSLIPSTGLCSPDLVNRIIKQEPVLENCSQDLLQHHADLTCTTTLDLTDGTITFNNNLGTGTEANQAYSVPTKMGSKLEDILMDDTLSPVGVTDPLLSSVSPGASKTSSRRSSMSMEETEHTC
GPR151 ag – human GPR151 activation; AID 1508602; hit rate 1% among 650,000; PathHunter beta-arrestin GPR151 cells, luminescence; activation, % at 11.2 µM; in the data active means activation above about 4.9%
GPR151 conf act – confirmation of human GPR151 activators; shares compounds with GPR151 ag; GPR151 PathHunter beta-arrestin cells, luminescence, 90 min; % of EA-reagent control over plate median; activation, % at 11.2 µM; 6,700 tested, under 10 active; AID 1508609;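 active means mean percent activation across replicates above the confirmation screen cutoff of 4.91%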
GPR119 ag – activates human GPR119 in a GPR151 counter-screen. shares compounds with GPR151 ag. GPR119 PathHunter beta-arrestin cells, luminescence, 90 min; 0 = compound-well median, 100 = enzyme-acceptor control. activation, % at 11.2 µM. hit rate 0.3% among 6,700;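 active means mean percent activation in the counterscreen above 29.09%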;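 further: counterscreen on off-target GPR119 to flag nonselective hits from the GPR151 activator screen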
A number is an active result. An excerpt weighted towards active compounds, which were near 3.5% of everything screened.

For CC(C)CC1=NN(C(=O)c2ccc(O)cc2)C(O)(C(F)(F)F)C1 (stereo not drawn) the results were FBW7 act inactive, TEAD-YAP inh inactive, MITF primary inactive and GPR151 ag inactive.
`O=C(CNc1n[nH]c(=O)[nH]c1=O)N/N=C/c1ccccc1` gave FBW7 act inactive, TEAD-YAP inh inactive, MITF primary inactive, GPR151 ag 8.1, GPR151 conf act inactive and GPR119 ag inactive.
Screening Cc1ccccc1CN1C(=O)CSc2ccc(C(=O)NC(C)c3ccccc3)cc21 (stereo not drawn) returned FBW7 act inactive, TEAD-YAP inh inactive, MITF primary inactive and GPR151 ag inactive.
CC(C)c1nnc(C2CCN(C(=O)NCc3ccccc3)CC2)o1 was read as FBW7 act inactive, TEAD-YAP inh inactive, MITF primary inactive and GPR151 ag inactive.
For O=C(C(=O)N1CCN(c2cccc(Cl)c2)CC1)N1CCCCC1 the results were FBW7 act inactive, TEAD-YAP inh inactive, MITF primary inactive, GPR151 ag 5.3, GPR151 conf act inactive and GPR119 ag inactive.
Screening CCOC(=O)C1=C(C)Nc2nnnn2C1c1cccc(O)c1 (stereo not drawn) returned FBW7 act inactive, TEAD-YAP inh inactive, MITF primary inactive, GPR151 ag 13, GPR151 conf act inactive and GPR119 ag inactive.
For CCOc1ccc2ccc(OCC)c(C=C3C(=O)NC(=O)NC3=O)c2c1 the results were FBW7 act inactive, TEAD-YAP inh inactive, MITF primary inactive and GPR151 ag inactive.
For CSC1=NC(c2cccc([N+](=O)[O-])c2)C(C(=O)OC(C)C)=C(C)N1 (stereo not drawn) the results were FBW7 act inactive, TEAD-YAP inh inactive, MITF primary inactive, GPR151 ag 5.1, GPR151 conf act inactive and GPR119 ag inactive.
CCSc1nnc2c(n1)OC(c1ccccc1F)N(C(C)=O)c1ccccc1-2 (stereo not drawn) was read as FBW7 act inactive, TEAD-YAP inh inactive, MITF primary inactive and GPR151 ag inactive.
CCC1C(=O)NCCN1Cc1ccc2c(c1)CN(Cc1cccc(C)n1)CCO2 (stereo not drawn) was read as FBW7 act inactive, TEAD-YAP inh inactive, MITF primary inactive, GPR151 ag 5.4, GPR151 conf act inactive and GPR119 ag inactive.
`O=C(CCC(=O)OCCCC(F)(F)C(F)(F)F)Nc1nc2ccccc2s1` gave FBW7 act inactive, TEAD-YAP inh inactive, MITF primary inactive and GPR151 ag inactive.
`CCCCNCCOCCOc1cccc(C(C)C)c1` gave FBW7 act inactive, TEAD-YAP inh inactive, MITF primary inactive and GPR151 ag inactive.
`Nc1ccc2nc(/C=C/c3ccccc3)[nH]c2c1` gave FBW7 act inactive, TEAD-YAP inh inactive, MITF primary inactive and GPR151 ag inactive.
`Cc1ccc(OCC(=O)c2ccc(O)cc2O)cc1` gave FBW7 act inactive, TEAD-YAP inh inactive, MITF primary inactive and GPR151 ag inactive.
Screening O=S(=O)(c1cccs1)N1CCN(CCO)CC1 returned FBW7 act inactive, TEAD-YAP inh inactive, MITF primary inactive and GPR151 ag inactive.
Screening COc1ccc(-c2noc(CCC(=O)Nc3ccc(C)c(C)c3)n2)cc1 returned FBW7 act inactive, TEAD-YAP inh inactive, MITF primary inactive, GPR151 ag 5.2, GPR151 conf act inactive and GPR119 ag inactive.
For O=C(NCc1ccc2c(c1)OCO2)c1ccc2c(=O)n(-c3ccc(F)c(Cl)c3)c(=S)[nH]c2c1 the results were FBW7 act inactive, TEAD-YAP inh inactive, MITF primary inactive and GPR151 ag inactive.
For Cc1cc(C)n(C(=O)CSc2ccc(Cl)cc2)n1 the results were FBW7 act inactive, TEAD-YAP inh inactive, MITF primary inactive, GPR151 ag 7.8, GPR151 conf act inactive and GPR119 ag inactive.
`CCOC(=O)CNc1c(-c2ccc(OC)c(O)c2)nc2ccc(C)cn12` gave FBW7 act inactive, TEAD-YAP inh inactive, MITF primary inactive, GPR151 ag 5.5, GPR151 conf act inactive and GPR119 ag inactive.
`C=CCOC(=O)C1C(c2ccccc2)c2c([nH][nH]c2=O)CC1(C)O` (stereo not drawn) gave FBW7 act inactive, TEAD-YAP inh inactive, MITF primary inactive and GPR151 ag inactive.
For CC(C)c1ccc(NC(=O)CSc2nc3cc4c(cc3c(=O)n2CCC2=CCCCC2)OCO4)cc1 the results were FBW7 act inactive, TEAD-YAP inh inactive, MITF primary inactive, GPR151 ag 5.9, GPR151 conf act inactive and GPR119 ag inactive.

Assay outcomes: PubChem, The Scripps Research Institute Molecular Screening Center
